The campaign covered roughly 5,500 compounds. About 2,000 (36%) were called active. Inconclusive results (about 18%) are left out. No stated cut-off is given here; in the data, active means normalized growth mostly below about 0.91 (no sharp cut-off); inconclusive means no clear call, values can overlap the other calls; inactive means mostly above about 0.92. The list shows a part of the results.
Assay: chemical genetic growth profiling, strain panel (AID 1159580);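 further: tested at 20 µM; growth read once vehicle control cultures reached saturation at 30 °C; 1 = growth at the plate median or of vehicle wells; lower values mean less growth of the strain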
Conditions: S. cerevisiae deletion strains, growth OD

Measured: normalized growth

Cc1onc(-c2c(Cl)cccc2Cl)c1C(=O)NC(C)(C)CC(C)(C)C
inactive: locus YAR019C, strain CDC15, active compounds read low 0.998 | locus YBL105C, strain PKC1, active compounds read low 0.99 | locus YBR135W, strain CKS1, active compounds read low 0.991 | locus YBR136W, strain MEC1, active compounds read low 0.989 | locus YBR160W, strain CDC28, active compounds read low 0.997 | locus YDL017W, strain CDC7, active compounds read low 0.997 | locus YDL028C, strain MPS1, active compounds read low 0.976 | locus YDL101C, strain DUN1, active compounds read low 0.994 | locus YDL108W, strain KIN28, active compounds read low 0.983 | locus YDL132W, strain cdc53, active compounds read low 0.992 | locus YDL214C, strain PRR2, active compounds read low 0.945 | locus YDR052C, strain DBF4, active compounds read low 0.991 | locus YDR054C, strain cdc34, active compounds read low 0.995 | locus YDR226W, strain ADK1, active compounds read low 0.999 | locus YDR477W, strain SNF1, active compounds read low 0.977 | locus YER123W, strain YCK3, active compounds read low 0.919 | locus YER133W, strain GLC7, active compounds read low 0.97 | locus YFL009W, strain cdc4, active compounds read low 0.995 | locus YFL029C, strain CAK1, active compounds read low 0.998 | locus YFR003C, strain YPI1, active compounds read low 0.992 | locus YFR019W, strain FAB1, active compounds read low 0.972 | locus YFR028C, strain CDC14, active compounds read low 0.995 | locus YGR040W, strain KSS1, active compounds read low 0.956 | locus YGR052W, strain FMP48, active compounds read low 1.04 | locus YGR092W, strain DBF2, active compounds read low 0.969 | locus YHR030C, strain SLT2, active compounds read low 1.12 | locus YHR079C, strain IRE1, active compounds read low 1.05 | locus YHR082C, strain KSP1, active compounds read low 1.08 | locus YHR205W, strain SCH9, active compounds read low 0.955 | locus YIL147C, strain SLN1, active compounds read low 0.99 | locus YJL095W, strain BCK1, active compounds read low 1.07 | locus YJL128C, strain PBS2, active compounds read low 0.945 | locus YJL157C, strain FAR1, active compounds read low 0.953 | locus YJR016C, strain ILV3, active compounds read low 0.992 | locus YJR066W, strain TOR1 (second series), active compounds read low 0.951 | locus YJR066W, strain TOR1, active compounds read low 1.09 | locus YKL048C, strain ELM1, active compounds read low 0.982 | locus YKL067W, strain YNK1, active compounds read low 0.961 | locus YKL101W, strain HSL1, active compounds read low 0.953 | locus YKL193C, strain SDS22, active compounds read low 0.996 | locus YKL203C, strain TOR2, active compounds read low 1.04 | locus YLR113W, strain HOG1, active compounds read low 0.962 | locus YLR133W, strain CKI1, active compounds read low 0.965 | locus YLR403W, strain SFP1, active compounds read low 0.927 | locus YML070W, strain DAK1, active compounds read low 0.932 | locus YMR001C, strain CDC5, active compounds read low 0.998 | locus YMR205C, strain PFK2 (second series), active compounds read low 0.966 | locus YMR277W, strain FCP1, active compounds read low 0.998 | locus YNL006W, strain LST8, active compounds read low 0.988 | locus YNL020C, strain ARK1, active compounds read low 0.971 | locus YNL161W, strain CBK1, active compounds read low 0.995 | locus YNL183C, strain NPR1, active compounds read low 1.03 | locus YNL207W, strain RIO2, active compounds read low 0.991 | locus YNL222W, strain SSU72, active compounds read low 0.989 | locus YNL307C, strain MCK1 (second series), active compounds read low 1 | locus YOL078W, strain AVO1, active compounds read low 0.992 | locus YOL136C, strain PFK27, active compounds read low 0.95 | locus YOR061W, strain CKA2, active compounds read low 0.959 | locus YOR119C, strain RIO1, active compounds read low 0.992 | locus YOR231W, strain MKK1, active compounds read low 1.02 | locus YOR329C, strain SCD5, active compounds read low 0.994 | locus YPL031C, strain PHO85, active compounds read low 0.979 | locus YPL153C, strain RAD53, active compounds read low 0.964 | locus YPL204W, strain HRR25, active compounds read low 0.977 | locus YPL209C, strain IPL1, active compounds read low 0.993 | locus YPL256C, strain CLN2, active compounds read low 1.08 | locus YPR025C, strain CCL1, active compounds read low 0.992 | locus YPR106W, strain ISR1, active compounds read low 0.993 | locus YPR111W, strain DBF20, active compounds read low 0.989 | strain NNK1, active compounds read low 0.99 | strain TSCII, active compounds read low 0.995
